The record followed here is PubChem BioAssay (NCATS).

Records with an inconclusive call do not appear. Entries that show only a call come without a potency. Active and inactive are the calls of the source. The call rests on the fitted dose curve; in most records, active means well fitted curve in the direction sought with a large enough effect; inconclusive means small, poorly fitted or top-dose-only effect, or another doubt; inactive means no such curve, though single readings can be large; an effect the other way counts as inactive or inconclusive.
Potency means the concentration at half of the fitted maximal effect.

The nature of the first experiment: MultiTox-Fluor Cytotoxicity Assay - LYMP1-001 - Dead Cells (AID 946).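 Further: cells exposed to compound for 16 h.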 The conditions noted are these: LYMP1-001 lymphoblastoid cells, dead-cell protease fluorescence; series mostly up to 92.2 µM. A digest of the protocol:
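In this qHTS, 15 uM tetraoctylammonium bromide defined 100% and DMSO defined basal activity. Lymphoblastoid cells (LYMP1-001, 2500 per well) received compound for 16 hr at 37 C before a fluorogenic dead-cell substrate readout at 485/520 nm.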
Consider `C=C1C(CCl)(CCl)C2(Cl)C(Cl)C(Cl)C1(Cl)C2(Cl)Cl` (stereo unspecified), for which the Potency is 50.1 µM (active).
`Nc1ccc(N=Nc2ccccc2)c(N)n1`: the Potency result is “inactive”.
On the same count and under the same terms, to `C[C@H](CCC(=O)O)[C@H]1CC[C@H]2[C@@H]3[C@H](O)C[C@@H]4C[C@H](O)CC[C@]4(C)[C@H]3C[C@H](O)[C@]12C` belongs “inactive”.

A short description of another experiment: Cell Viability - LYMP1-002 - Assay at 16 hr (AID 948). The conditions noted are these: LYMP1-002 lymphoblastoid cell viability; series mostly up to 92.2 µM. The method in brief:
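In this qHTS, lymphoblastoid LYMP1-002 cells (human) receive compounds for 16 hr at 37 C. Viability is taken from CellTiter-Glo ATP luminescence, and AC50 derives from standard Hill fits.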
As to `C=C1C(CCl)(CCl)C2(Cl)C(Cl)C(Cl)C1(Cl)C2(Cl)Cl` (stereo unspecified), the Potency was 50.1 µM (active).
On the same count and under the same terms, to `Nc1ccc(N=Nc2ccccc2)c(N)n1` belongs “inactive”; to `C[C@H](CCC(=O)O)[C@H]1CC[C@H]2[C@@H]3[C@H](O)C[C@@H]4C[C@H](O)CC[C@]4(C)[C@H]3C[C@H](O)[C@]12C`, “inactive”.
